Measured values published in PubChem BioAssay (NCATS).
Inconclusive results are not listed. Active and inactive are the calls of the source. Unless noted, the call rests on the fitted dose curve.

Columns and labels:
[1] = qHTS for Inhibitors of the Functional Ribonucleoprotein Complex (vRNP) of Lassa (LASV) Arenavirus: LASV Primary Screen - GLuc reporter signal (AID 1347082; calls by dose curve; tested in HEK293 reporter line; further: nearly all actives have a fitted effect of over 60% in size)
[2] = qHTS for Inhibitors of the Functional Ribonucleoprotein Complex (vRNP) of Lassa (LASV) Arenavirus: Viability assay - alamar blue signal for LASV Primary Screen (AID 1347083; calls by dose curve; tested in HEK293 reporter line; further: nearly all actives have a fitted effect of over 80% in size)
[3] = qHTS for Inhibitors of the Functional Ribonucleoprotein Complex (vRNP) of Lymphocytic Choriomeningitis Arenaviruses (LCMV): Viability assay - alamar blue signal for LCMV Primary Screen (AID 1347085; calls by dose curve; tested in HEK293 reporter line; further: nearly all actives have a fitted effect of over 80% in size)
[4] = biological target: Nucleoprotein (Lymphocytic choriomeningitis virus (strain Armstrong)) (UniProt P09992); test: qHTS for Inhibitors of the Functional Ribonucleoprotein Complex (vRNP) of Lymphocytic Choriomeningitis Arenaviruses (LCMV): LCMV Primary Screen - GLuc reporter signal (AID 1347086); further: nearly all actives have a fitted effect of over 70% in size
Further: series mostly up to about 57 µM.
On the % scale 0 is the no-effect control and ±100 the full control effect.

Sequence of Nucleoprotein (Lymphocytic choriomeningitis virus (strain Armstrong)) (P09992 whole entry, looked up): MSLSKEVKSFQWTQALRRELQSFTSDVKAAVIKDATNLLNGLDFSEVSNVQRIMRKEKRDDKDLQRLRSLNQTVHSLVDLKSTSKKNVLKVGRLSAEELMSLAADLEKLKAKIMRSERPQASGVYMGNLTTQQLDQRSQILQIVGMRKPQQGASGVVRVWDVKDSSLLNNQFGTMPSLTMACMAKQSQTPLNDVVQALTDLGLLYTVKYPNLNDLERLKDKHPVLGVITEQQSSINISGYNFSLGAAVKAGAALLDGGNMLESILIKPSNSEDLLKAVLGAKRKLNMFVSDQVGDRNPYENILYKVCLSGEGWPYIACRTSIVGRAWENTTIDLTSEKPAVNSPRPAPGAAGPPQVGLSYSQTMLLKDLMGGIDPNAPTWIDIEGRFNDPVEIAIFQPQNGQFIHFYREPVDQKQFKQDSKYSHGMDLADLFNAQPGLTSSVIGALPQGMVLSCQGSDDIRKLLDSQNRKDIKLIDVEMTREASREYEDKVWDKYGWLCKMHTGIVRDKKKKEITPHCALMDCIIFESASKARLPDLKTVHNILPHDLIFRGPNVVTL

CCCCNc1c(C(=O)OCC)c(C)nc2c1cnn2CC
inactive: Potency [1] | Potency [2] | Potency [3] | Potency [4]

Oc1cccc2[nH]ccc12
inactive: Potency [1] | Potency [2] | Potency [3] | Potency [4]

C#C[C@]1(OC(C)=O)CC[C@H]2[C@@H]3CCC4=C/C(=N/O)CC[C@@H]4[C@H]3CC[C@@]21CC
inactive: Potency [1] | Potency [2] | Potency [3] | Potency [4]

C#CC1(O)CC[C@H]2[C@@H]3CCC4=CCCC[C@@H]4[C@H]3CC[C@@]21C (some centres undefined)
inactive: Potency [1] | Potency [2] | Potency [3] | Potency [4]

OC(C#CCN1CCCC1)(c1ccccc1)c1ccccc1
inactive: Potency [1] | Potency [2] | Potency [3] | Potency [4]

CCN(CC)CC1CCCCN1CC(=O)N1c2ccccc2C(=O)Nc2cccnc21 (centres undefined)
inactive: Potency [1] | Potency [2] | Potency [3] | Potency [4]

Cc1ccc(O)cc1
inactive: Potency [1] | Potency [2] | Potency [3] | Potency [4]

Cc1c(N(C)C)c(=O)n(-c2ccccc2)n1C
inactive: Potency [1] | Potency [2] | Potency [3] | Potency [4]

CC(=O)N(CC(O)CN(C(C)=O)c1c(I)c(C(=O)NCC(O)CO)c(I)c(C(=O)NCC(O)CO)c1I)c1c(I)c(C(=O)NCC(O)CO)c(I)c(C(=O)NCC(O)CO)c1I (centres undefined)
inactive: Potency [1] | Potency [2] | Potency [3] | Potency [4]

CCCCCCCCCCCCCCNCCO
inactive: Potency [1] | Potency [2] | Potency [3] | Potency [4]

O=c1[nH]c(=O)c2[nH]c(=O)[nH]c2[nH]1
inactive: activity change, negative = inhibition [1] -5.36% [at 11.5 µM] | activity change, negative = reduced viability [2] 13.2% [at 11.5 µM] | activity change, negative = lower viability [3] -14.6% [at 11.5 µM] | activity change, negative = inhibition [4] 20.2% [at 11.5 µM]

CN(C)CCCN1c2ccccc2Sc2ccc(C(F)(F)F)cc21
inactive: Potency [1] | Potency [2] | Potency [3] | Potency [4]

CCc1cc(Cl)c(OC)c(C(=O)NC[C@@H]2CCCN2CC)c1O
inactive: Potency [1] | Potency [2] | Potency [3] | Potency [4]

Cc1cccc(N(C)C(=S)Oc2ccc3c(c2)C2CCC3C2)c1 (centres undefined)
inactive: Potency [1] | Potency [2] | Potency [3] | Potency [4]

O=C1OC(OC(=O)c2cccnc2Nc2cccc(C(F)(F)F)c2)c2ccccc21 (centres undefined)
inactive: Potency [1] | Potency [2] | Potency [3] | Potency [4]

C[C@@H]1C[C@H]2[C@@H]3CCC4=CC(=O)C=C[C@]4(C)[C@@]3(F)[C@@H](O)C[C@]2(C)[C@H]1C(=O)CO
inactive: Potency [1] | Potency [2] | Potency [3] | Potency [4]

CC[N+](CC)(CC(=O)Nc1c(C)cccc1C)Cc1ccccc1
inactive: Potency [1] | Potency [2] | Potency [3] | Potency [4]

CNC(=O)c1cnn(-c2nc(N)c3ncn([C@@H]4O[C@H](CO)[C@@H](O)[C@H]4O)c3n2)c1
inactive: Potency [1] | Potency [2] | Potency [3] | Potency [4]

CCOC(=O)C(C)(C)Oc1ccc(Cl)cc1
inactive: Potency [1] | Potency [2] | Potency [3] | Potency [4]

C=CCSCC1Nc2cc(Cl)c(S(N)(=O)=O)cc2S(=O)(=O)N1 (centres undefined)
inactive: Potency [1] | Potency [2] | Potency [3] | Potency [4]

Nc1ccc(S(=O)(=O)Nc2cnc3ccccc3n2)cc1
inactive: Potency [1] | Potency [2] | Potency [3] | Potency [4]

CCCC(C(=O)OCCN(CC)CC)(c1ccccc1)c1ccccc1
inactive: Potency [1] | Potency [2] | Potency [3] | Potency [4]

Cc1ncc(COP(=O)(O)O)c(C=O)c1O
inactive: Potency [1] | Potency [2] | Potency [3] | Potency [4]

CC1(C)[C@@H](OC(=O)CCC(=O)O)CC[C@]2(C)[C@H]3C(=O)C=C4[C@@H]5C[C@@](C)(C(=O)O)CC[C@]5(C)CC[C@@]4(C)[C@]3(C)CC[C@@H]12
inactive: Potency [1] | Potency [2] | Potency [3] | Potency [4]

CC1(C)OC[C@@H](COC(=O)CCc2ccc(OC[C@@H](O)CNCCNC(=O)N3CCOCC3)cc2)O1
inactive: Potency [1] | Potency [2] | Potency [3] | Potency [4]

CCOC(=O)C(C#N)=C(c1ccccc1)c1ccccc1
inactive: Potency [1] | Potency [2] | Potency [3] | Potency [4]

CN1CCC(=C2c3ccccc3CCc3sccc32)CC1
inactive: Potency [1] | Potency [2] | Potency [3] | Potency [4]

CCN(CC)C(=O)Nc1ccc(OCC(O)CNC(C)(C)C)c(C(C)=O)c1 (centres undefined)
inactive: Potency [1] | Potency [2] | Potency [3] | Potency [4]

C#C[C@]1(O)CC[C@H]2[C@@H]3CCC4=CC(=O)CC[C@@H]4[C@H]3CC[C@@]21C
inactive: Potency [1] | Potency [2] | Potency [3] | Potency [4]

O=C1C(CCS(=O)c2ccccc2)C(=O)N(c2ccccc2)N1c1ccccc1 (centres undefined)
inactive: Potency [1] | Potency [2] | Potency [3] | Potency [4]

N[C@@H](Cc1ccc(O)cc1)C(=O)O
inactive: activity change, negative = inhibition [1] 4.89% [at 11.5 µM] | activity change, negative = reduced viability [2] 15.7% [at 11.5 µM] | activity change, negative = lower viability [3] 1.19% [at 11.5 µM] | activity change, negative = inhibition [4] 16.2% [at 11.5 µM]
